Experimental data reported in PubChem BioAssay.
Unmarked numbers belong to inactive results. Activity calls are given as the source filed them.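 How the source made its calls, unless noted: active means mean inhibition above 46.68%, the untreated control wells mean plus 3 SD; inactive means the rest.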

What was measured:
[1] = target: Nuclear receptor coactivator 3 (Homo sapiens) (UniProt Q9Y6Q9); test: NCOA3 GAL4-fusion reporter inhibition – cell-based, luminescence, quadruplicate, confirmation (AID 588792;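 active means mean inhibition over 43.08%, the solvent-only control mean plus 3 SD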;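 further: 0% = DMSO treated cells and 100% = gossypol at 36 µM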); settings: HEK293 GAL4-SRC3 luciferase reporter, at 3.6 µM, stronger effect = higher value
Chain of Nuclear receptor coactivator 3 (Homo sapiens) (Q9Y6Q9 whole entry, looked up, the tested form may be a part): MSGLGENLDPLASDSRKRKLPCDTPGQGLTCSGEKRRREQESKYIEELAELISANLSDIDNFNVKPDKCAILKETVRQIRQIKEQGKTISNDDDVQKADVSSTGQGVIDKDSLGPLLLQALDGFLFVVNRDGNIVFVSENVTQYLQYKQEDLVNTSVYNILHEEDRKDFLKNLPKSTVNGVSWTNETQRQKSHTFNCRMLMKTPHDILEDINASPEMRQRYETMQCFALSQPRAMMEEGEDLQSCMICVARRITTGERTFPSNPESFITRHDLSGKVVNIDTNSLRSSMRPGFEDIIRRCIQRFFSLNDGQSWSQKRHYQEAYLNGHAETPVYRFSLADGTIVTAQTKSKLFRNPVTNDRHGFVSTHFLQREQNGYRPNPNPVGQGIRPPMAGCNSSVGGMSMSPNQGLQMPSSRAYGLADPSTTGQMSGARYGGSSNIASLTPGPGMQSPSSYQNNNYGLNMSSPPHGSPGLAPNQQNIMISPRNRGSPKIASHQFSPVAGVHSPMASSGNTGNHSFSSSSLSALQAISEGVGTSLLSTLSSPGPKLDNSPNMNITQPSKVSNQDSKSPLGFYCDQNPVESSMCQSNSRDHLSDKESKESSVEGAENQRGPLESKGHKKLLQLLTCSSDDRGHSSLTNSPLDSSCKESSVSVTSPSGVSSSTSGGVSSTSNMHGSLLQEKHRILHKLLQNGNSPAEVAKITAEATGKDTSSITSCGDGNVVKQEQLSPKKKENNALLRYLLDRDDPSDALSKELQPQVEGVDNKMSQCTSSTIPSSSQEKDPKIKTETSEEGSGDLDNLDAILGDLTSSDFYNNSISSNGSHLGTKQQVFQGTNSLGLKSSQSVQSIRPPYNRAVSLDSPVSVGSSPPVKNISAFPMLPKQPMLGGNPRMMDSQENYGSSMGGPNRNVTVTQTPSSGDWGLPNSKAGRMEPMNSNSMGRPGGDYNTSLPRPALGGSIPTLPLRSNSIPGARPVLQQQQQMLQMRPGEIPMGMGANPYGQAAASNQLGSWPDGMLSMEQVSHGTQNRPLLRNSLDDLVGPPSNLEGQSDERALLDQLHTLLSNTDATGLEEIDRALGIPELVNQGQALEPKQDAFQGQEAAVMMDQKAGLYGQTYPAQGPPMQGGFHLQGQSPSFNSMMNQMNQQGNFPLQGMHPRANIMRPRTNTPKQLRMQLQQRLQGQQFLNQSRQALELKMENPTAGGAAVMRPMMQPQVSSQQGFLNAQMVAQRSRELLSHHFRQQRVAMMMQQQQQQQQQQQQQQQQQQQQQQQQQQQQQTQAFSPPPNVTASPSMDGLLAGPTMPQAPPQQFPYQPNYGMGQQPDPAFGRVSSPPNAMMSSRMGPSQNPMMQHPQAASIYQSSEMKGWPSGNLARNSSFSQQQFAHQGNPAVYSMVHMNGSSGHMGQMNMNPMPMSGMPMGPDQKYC

[2] = tested on: transactivating tegument protein VP16 (Human herpesvirus 1), Gal4-VP16 luciferase reporter; test: repression of VP16-driven luciferase reporter – cell-based, luminescence, high throughput, counter-screen for SRC3 inhibitor project (AID 588794; in the data active means inhibition above about 30%); settings: mammalian cells, at 3.6 µM, stronger effect = higher value
[3] = target: Nuclear receptor coactivator 1 (Homo sapiens) (UniProt Q15788); test: NCOA1 GAL4-fusion reporter inhibition – cell-based, luminescence, quadruplicate, confirmation (AID 588820); settings: HEK293 GAL4-SRC1 luciferase reporter, at 3.6 µM, stronger effect = higher value;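 further: 0% = DMSO wells and 100% = gossypol 36 µM treated wells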
Chain of Nuclear receptor coactivator 1 (Homo sapiens) (Q15788 whole entry, looked up, the tested form may be a part): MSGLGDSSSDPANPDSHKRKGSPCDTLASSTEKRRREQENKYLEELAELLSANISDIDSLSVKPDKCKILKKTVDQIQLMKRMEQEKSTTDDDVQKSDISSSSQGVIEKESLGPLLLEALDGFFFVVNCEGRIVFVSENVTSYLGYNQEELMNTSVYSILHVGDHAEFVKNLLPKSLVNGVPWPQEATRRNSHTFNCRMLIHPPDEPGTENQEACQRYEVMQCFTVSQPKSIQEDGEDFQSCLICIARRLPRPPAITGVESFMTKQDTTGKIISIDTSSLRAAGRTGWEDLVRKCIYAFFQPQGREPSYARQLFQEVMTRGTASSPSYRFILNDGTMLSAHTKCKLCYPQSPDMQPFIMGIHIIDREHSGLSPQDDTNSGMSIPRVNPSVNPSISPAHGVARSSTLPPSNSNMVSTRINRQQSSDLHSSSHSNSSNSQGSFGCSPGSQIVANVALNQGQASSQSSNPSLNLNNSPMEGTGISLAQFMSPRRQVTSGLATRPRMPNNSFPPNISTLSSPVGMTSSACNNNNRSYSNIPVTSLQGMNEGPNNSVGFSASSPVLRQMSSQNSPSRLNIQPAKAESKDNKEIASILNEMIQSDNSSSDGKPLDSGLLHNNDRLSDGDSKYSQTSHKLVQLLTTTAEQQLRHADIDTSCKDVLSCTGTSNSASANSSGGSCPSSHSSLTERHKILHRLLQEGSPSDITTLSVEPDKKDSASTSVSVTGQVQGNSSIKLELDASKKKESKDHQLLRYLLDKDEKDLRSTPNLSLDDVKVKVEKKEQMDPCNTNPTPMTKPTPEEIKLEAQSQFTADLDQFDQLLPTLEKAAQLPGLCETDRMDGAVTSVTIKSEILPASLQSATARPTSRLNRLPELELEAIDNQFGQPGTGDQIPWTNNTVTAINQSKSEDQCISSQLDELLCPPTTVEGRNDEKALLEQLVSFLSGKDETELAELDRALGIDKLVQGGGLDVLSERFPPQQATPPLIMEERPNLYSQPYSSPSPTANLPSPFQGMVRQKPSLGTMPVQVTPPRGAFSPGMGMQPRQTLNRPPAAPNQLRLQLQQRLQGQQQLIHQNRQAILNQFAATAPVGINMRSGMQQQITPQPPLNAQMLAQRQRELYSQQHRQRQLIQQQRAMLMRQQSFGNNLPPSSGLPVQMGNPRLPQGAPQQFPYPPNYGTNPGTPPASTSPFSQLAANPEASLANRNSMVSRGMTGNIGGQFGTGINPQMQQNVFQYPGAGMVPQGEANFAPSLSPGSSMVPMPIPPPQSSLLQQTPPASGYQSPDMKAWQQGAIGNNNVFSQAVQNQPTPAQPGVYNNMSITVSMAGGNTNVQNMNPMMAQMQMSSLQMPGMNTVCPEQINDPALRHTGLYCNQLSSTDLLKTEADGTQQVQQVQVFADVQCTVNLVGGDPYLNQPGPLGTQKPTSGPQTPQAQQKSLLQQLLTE

[4] = repression of VP16-driven luciferase reporter – cell-based, luminescence, high throughput, counter-screen for SRC1 inhibitor project (AID 588824; in the data active means inhibition above about 25%); settings: cell-based VP16 transactivation luciferase luminescence; at 3.6 µM; stronger effect = higher value

Cc1ccc2occ(/C=N/NC(=O)c3ccncc3)c(=O)c2c1
inhibition [1]: 21.2% | inhibition [2]: 15.1% | inhibition [3]: 20.3% | inhibition [4]: 14.4%

NNC(=O)c1cnn(Cc2ccccc2)c1N
inhibition [1]: -5.29% | inhibition [2]: 2.66% | inhibition [3]: -14.9% | inhibition [4]: -5.69%

COc1ccc(NC(=O)c2cc([N+](=O)[O-])ccc2O)cc1
inhibition [1]: 42.1% | inhibition [2]: 35.5% (active) | inhibition [3]: -37.7% | inhibition [4]: 29.2% (active)

COC1C(OC(=O)/C=C/C=C/C=C/C=C/C(=O)O)CCC2(CO2)C1C1(C)OC1CC=C(C)C (stereo unspecified) (tested in a mixture with another compound)
inhibition [1]: 17.6% | inhibition [2]: 20.7% | inhibition [3]: 9.4% | inhibition [4]: 20.7%

Nc1nc(=O)n(C2OC(CO)C(O)C2O)cc1F (stereo unspecified)
inhibition [1]: 13.6% | inhibition [2]: 31.5% (active) | inhibition [3]: 40.1% | inhibition [4]: 38.9% (active)

CCOC(=O)c1ccccc1OC(=O)NNc1ccccc1
inhibition [1]: 15.6% | inhibition [2]: 46.1% (active) | inhibition [3]: 11.2% | inhibition [4]: 38.8% (active)

CCOc1ccc(-n2c(C)c(C(C)=O)c3cc(OC(C)=O)ccc32)cc1
inhibition [1]: 67.3% (active) | inhibition [2]: 44.5% (active) | inhibition [3]: 65.8% (active) | inhibition [4]: 47.6% (active)

COc1cccc2c1C(=N)c1c(O)c3c(c(O)c1C2=O)CC(O)(C(C)=O)CC3OC1CC(N)C(O)C(C)O1 (stereo unspecified)
inhibition [1]: 41.9% | inhibition [2]: -33.3% | inhibition [3]: 26.9% | inhibition [4]: -29.4%

O=C(NN=C(c1ccccc1)c1ccccn1)c1ccccc1
inhibition [1]: 44.2% (active) | inhibition [2]: 42.1% (active) | inhibition [3]: 36.7% | inhibition [4]: 43.1% (active)

CC(C)(C)c1nnc(N/N=C/c2ccccc2O)n(N)c1=O
inhibition [1]: 80.1% (active) | inhibition [2]: 76.7% (active) | inhibition [3]: 74.4% (active) | inhibition [4]: 76.2% (active)

O=c1[nH]c(=O)n(C2OC(CO)C(O)C2O)cc1F (stereo unspecified)
inhibition [1]: 57.4% (active) | inhibition [2]: 58.5% (active) | inhibition [3]: 26.9% | inhibition [4]: 57.2% (active)

CC(C)c1ccc(-c2nnn(CCC(=O)O)n2)cc1
inhibition [1]: 52.2% (active) | inhibition [2]: 46.8% (active) | inhibition [3]: 41.3% | inhibition [4]: 37.5% (active)

O=C(N/N=C/c1ccccc1O)/C(=C/c1ccccc1)CCO
inhibition [1]: 16.7% | inhibition [2]: 18.1% | inhibition [3]: 20% | inhibition [4]: 19.2%

c1nc(NCc2ccc3c(c2)OCO3)c2cc(-c3ccoc3)ccc2n1
inhibition [1]: 70.4% (active) | inhibition [2]: 51.5% (active) | inhibition [3]: 54.8% (active) | inhibition [4]: 45.4% (active)

CCCCNc1nc2c(c(=O)n(C)c(=O)n2C)n1Cc1cccc(OC)c1
inhibition [1]: 11.7% | inhibition [2]: 25.3% | inhibition [3]: 16.8% | inhibition [4]: 26.6% (active)

Cn1c(/C=C/c2ccc(Cl)cc2)c([N+](=O)[O-])c(=O)n(C)c1=O
inhibition [1]: 39.6% | inhibition [2]: 35.7% (active) | inhibition [3]: 36.3% | inhibition [4]: 28.6% (active)

Nc1ncnc(NCc2ccc(F)cc2)c1[N+](=O)[O-]
inhibition [1]: 62.7% (active) | inhibition [2]: 29.8% (active) | inhibition [3]: 52.7% (active) | inhibition [4]: 29.9% (active)

Cc1ccc(NC(=O)C2CCN(c3ncnc4sc(C)c(C)c34)CC2)cc1S(=O)(=O)N(C)C
inhibition [1]: 10.3% | inhibition [2]: 12.1% | inhibition [3]: 17.6% | inhibition [4]: 1.39%

Cc1ccc2nc(-c3ccncc3)c(NC3CCCC3)n2c1
inhibition [1]: 38.8% | inhibition [2]: 29.2% | inhibition [3]: 27.3% | inhibition [4]: 25.7% (active)

CN1CC(=O)N2C(c3ccc(Cl)cc3)c3[nH]c4ccccc4c3C[C@H]2C1=O (stereo partly specified)
inhibition [1]: 41.6% | inhibition [2]: 29.5% (active) | inhibition [3]: 25% | inhibition [4]: 33.9% (active)

COc1cccc(-c2nnc3sc(C4CCCCC4)nn23)c1
inhibition [1]: 64.5% (active) | inhibition [2]: 29.1% | inhibition [3]: 57.4% (active) | inhibition [4]: 26.4% (active)

Cc1c(-c2ccccc2)oc2c(C(=O)N3CCN(c4ccc([N+](=O)[O-])cc4)CC3)cccc2c1=O
inhibition [1]: 54.4% (active) | inhibition [2]: 32.5% (active) | inhibition [3]: 45.9% | inhibition [4]: 27.3% (active)

COc1ccc(CNc2nn3c(-c4cccc(C(=O)N(C)C)c4)cnc3s2)cc1
inhibition [1]: 50.3% (active) | inhibition [2]: 30.7% (active) | inhibition [3]: 51.7% (active) | inhibition [4]: 33.5% (active)

O=[N+]([O-])c1cccc2c1ccc1ncccc12
inhibition [1]: 33% | inhibition [2]: 11.7% | inhibition [3]: 36% | inhibition [4]: 15.9%
